Reference: PubChem BioAssay AID449762 (Southern Research Specialized Biocontainment Screening …, 2010)
About 1,900 (0.58%) of roughly 330,000 compounds were called active. Another 4% or so got no clear call; they are omitted. A selection follows. Measured potencies and affinities stand elsewhere. Values without a mark were called inactive. Rule as the data show it: inconclusive = inhibition above about 70% without an active follow-up result; inactive = below that.

Test: M. tuberculosis growth inhibition, HTS (AID 449762);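 also: bacterial growth assessed after seven days of incubation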
Conditions: M. tuberculosis H37Rv growth inhibition, 7H9 media; at 25 µM; hits give high values

Structure (SMILES) | inhibition [%]
[O-][n+]1cccc(C(O)c2ccccc2)c1 (stereo not given) | -13.5
COC(=O)c1c(C)oc(C)c1S(=O)(=O)N1CCOCC1 | -2.09
C=CCNC(=O)C1CC(=O)N(c2ccc(OCC(=O)Nc3c(C)cccc3C)cc2)C1 (stereo not given) | 1.18
Cc1nc2ccccc2c(=O)n1/N=C/c1c(O)ccc2ccccc12 | 9.53
Cc1nnc(C)n1/N=C/c1c(O)ccc2ccccc12 | 2.29
O=C(Oc1ccccc1-c1nnco1)c1ccccc1 | -3.01
Clc1ccccc1COc1ccccc1-c1nnco1 | 19.4
C/C(=N/NC(=O)c1ccc(Br)o1)C(C)C | 3.04
COCCNC(=S)N1CCc2cc(OC)c(OC)cc2C1c1cccs1 (stereo not given) | -7.46
NC(=S)N/N=C\c1ccccc1OCc1ccccc1 | 49.5
NC(=S)N/N=C/c1ccccc1OCc1cccc(Cl)c1 | 2.95
Cc1ccc(N2C(=O)c3cccc([N+](=O)[O-])c3C2=O)cc1C | -6.94
COc1ccc(-c2cc3c(=O)n(CC(=O)NCCCN4CCN(Cc5ccccc5)CC4)ncn3n2)cc1 | 1.94
COc1ccc(-c2cc3c(=O)n(CC(=O)NCCCN4CCC(N5CCCCC5)CC4)ncn3n2)cc1 | 2.99
O=C(NCCC1=CCCCC1)C1CCN(C(=O)c2ccc(Br)cc2)CC1 | 5.13
Cc1ccccc1OCCn1cc(C(=O)O)c2ccccc21 | -0.94
O=C(CCS(=O)(=O)c1ccc(F)cc1)Nc1nc(-c2ccncc2)cs1 | 31.5
O=C(CCS(=O)(=O)c1ccccc1)Nc1nc(-c2ccc(F)cc2)cs1 | 8.67
CCc1cc(C(=O)Nc2ncccc2O)sc1C | 6.5
Cc1ccnc2nc(C(=O)Nc3nc(-c4ccccn4)cs3)nn12 | 0.14

Structure (SMILES) | inhibition [%]
COc1cccc(-c2nc(CS(=O)(=O)CC(=O)NCCCN3CCc4ccccc4C3)c(C)o2)c1 | -28.4
CCCc1cc(=O)n2[nH]cnc2n1 | -4.95
Cc1cc(C)n(CCOc2ccc(Br)cc2)n1 | 2.96
COc1ccc(/C=N/Nc2ncnc3sc4c(c23)CCCC4)cc1OC | -2.36
c1csc(CCNc2ncnc3sc4c(c23)CCC4)c1 | 1.63
CC(=O)CSc1nnc2cc(C)c3ccccc3n12 | 0.13
CC(=O)N1CCN(c2ccc(NC(=O)c3cccc(OCc4ccccc4)c3)cc2)CC1 | 62.8
Cn1c(=O)c2c(nc(NCC(O)CO)n2CCc2ccccc2)n(C)c1=O (stereo not given) | 2.12
CN1CCN(c2ccc(NC(=O)c3cccc(S(=O)(=O)N4CCCC4)c3)cc2)CC1 | -4.85
Cc1[nH]n(-c2ccccc2)c(=O)c1C(c1cccc([N+](=O)[O-])c1O)c1c(C)[nH]n(-c2ccccc2)c1=O | -4.36
COc1ccc(C(C[N+](=O)[O-])c2c(C)[nH]n(-c3ccccc3)c2=O)cc1 (stereo not given) | 32.3
CCN1CC(C)C(O)(c2ccccc2)CC1C (stereo not given) | -1.44
CCC1C(c2ccccc2)NC(c2ccccc2)CC1(O)c1ccc(F)cc1 (stereo not given) | 29.1
NC(=O)CC(NC(=O)Cc1cccc2ccccc12)c1ccc(N2CCC(Cc3ccccc3)CC2)c([N+](=O)[O-])c1 (stereo not given) | -0.77
COc1ccc(CN(C)C(=O)c2ccc(NC(=O)CC3SC(N4CCCC4)=NC3=O)cc2)c(OC)c1 (stereo not given) | 7.53
CC1CC(C)(C)CC2(C1)NC(=O)N(CC(=O)Nc1ccc(N3CCCCC3)cc1)C2=O (stereo not given) | 5.59
CC(C)NC(=S)NN=C1c2ccccc2-c2ccccc21 | -0.95
C=C(C)CNC(=S)NN=C1c2ccccc2-c2ccccc21 | 12.3
Cc1cc2c(cc(C(=O)O)n2C)s1 | -1.98
CCN(CC)CCCNC(=O)c1cc2c(-c3ccc(Cl)cc3)nn(C)c2s1 | 47.1

Structure (SMILES) | inhibition [%]
CCN(CC)CCNC(=O)c1cc2c(-c3ccc(Cl)cc3)nn(C)c2s1 | 7.68
c1ccc(-c2cc3ccccc3nc2N2CCCC2)cc1 | 4.32
Clc1ccc(-c2cc3ccccc3nc2N2CCOCC2)cc1 | 48.3
Cc1ccc(NC(=O)COC(=O)CCc2ccc(S(=O)(=O)N3CCOCC3)cc2)cc1F | 2.39
O=C(O)c1ccccc1C(=O)NC1CCCCNC1=O (stereo not given) | -1.29
OCCNCC(O)Cn1ccc2ccccc21 (stereo not given) | -2.23
OC(CNc1ccccc1)Cn1ccc2ccccc21 (stereo not given) | 12.2
CC(=O)c1ccc(C(=O)NC2CCCN(Cc3ccccc3F)C2)s1 (stereo not given) | -25.9
Cc1cc(C)cc(NC(=O)CCn2cnc3cc(C)c(C)cc32)c1 | 62.6
COc1ccc(C=C2C(=O)OC(C)(C)OC2=O)cc1OC | 5.49
COc1ccc(/C=C2\Cc3ccccc3C2=O)cc1OC | 5.99
CNC(=O)C(=O)NCC(c1cccs1)S(=O)(=O)c1ccc(F)cc1 (stereo not given) | -2.67
Cc1ccc(C)c(N2CCN(C(=O)c3ccc(NC4=NC5CS(=O)(=O)CC5S4)cc3)CC2)c1 (stereo not given) | -1.31
N#CC(C(=O)Nc1cccc(Cl)c1)=C1Nc2ccccc2N1 | 2.4
N#CC(C(=O)Nc1ccc(Cl)cc1)=C1Nc2ccccc2N1 | 1.22
O=C(CCCN1C(=O)S/C(=C\C=C\c2ccccc2)C1=O)Nc1ccc(C(=O)O)cc1 | -3.27
O=C(COc1ccc(C(=S)N2CCOCC2)cc1Cl)Nc1ccccc1Cl | 6.58
O=C(NNC(=O)C1CCN(S(=O)(=O)c2ccccc2C(F)(F)F)CC1)c1ccccc1O | 6.28
COc1cccc(N2CCN(C(=O)CCNS(=O)(=O)c3ccc4c(c3)c(=O)n(C)c(=O)n4C)CC2)c1 | -0.56
CCC(CC)c1nnc(NC(=O)c2cc([N+](=O)[O-])ccc2N2CCCCC2)s1 | 9.65
